The assay relates to CRL-7250. As to the kind of experiment: qHTS assay to identify novel small-molecules to repurpose for Merkel cell carcinoma treatment (AID 1296009). Note: nearly all actives have a fitted effect of over 60% in size. To be noted: MCC and control cell lines, CellTiter-Glo viability, 72 h; series mostly up to 92 µM. In a few lines:
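72 hr, 37 degree celsius; NPC 8-pt / MIPE 11-pt dose response; compound pinned in DMSO; CellTiter-Glo, 10 min RT, luminescence; normalized to no-cell and DMSO controls.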

Each structure is given as a SMILES string. Records with an inconclusive call do not appear. Entries that show only a call come without a potency. Calls of active or inactive are those of the source. Calls come from the whole dose curve; as a rule, active = well fitted inhibition curve with a large enough effect; inconclusive = small, poorly fitted or top-dose-only effect; inactive = flat fitted curve, though single readings scatter.

Take `COC(=O)C1=C[C@@H](O)[C@@H](O)[C@H](O[C@@H]2O[C@H](COC(=O)/C=C/c3ccccc3)[C@@H](O)[C@H](O)[C@H]2O)C1`: the Potency entry is “inactive”. For `COC(=O)[C@H](O)[C@H]1C(C)(C)[C@H](OC(C)=O)[C@@]2(O)C(=O)[C@]1(C)C1CC[C@]3(C)C(CC(=O)O[C@H]3c3ccoc3)[C@]13O[C@@H]32` (some centres undefined), the Potency result is “inactive”. For `C=CC(C)(CC/C=C(\C)CC/C=C(\C)CC(O)/C=C(\C)C(=O)O)O[C@@H]1O[C@H](CO)[C@@H](O)[C@H](O)[C@H]1O[C@@H]1O[C@H](CO)[C@@H](O)[C@H](O)[C@H]1O` (some centres undefined), the Potency entry is “inactive”.

Turning to `COc1ccc(CNC(=O)c2cc(-c3cncc(C)c3)ncc2-c2nccs2)nc1OC`, the Potency result was “inactive”.

For the compound `Cc1onc(-c2ccccc2Cl)c1C(=O)N(C)c1ccc(Cl)cc1`, the Potency entry is “inactive”. The entry for `CCCCc1c(-c2ccc(OC)cc2)[nH]c2nccnc12` is “inactive”; for `OCC(O)C(c1c[nH]c2ccccc12)c1c[nH]c2ccccc12` (centres undefined) it is “inactive”. Consider `C/C=C1\[C@H](O[C@@H]2O[C@H](CO)[C@@H](O)[C@H](O)[C@H]2O)OC=C(C(=O)OC)[C@H]1CC(=O)OC`, for which the Potency result was “inactive”. The entry for `CCC1OC(=O)C(C)CC(C)C(=O)/C(C)=C/C(C)C(=O)/C=C/C1(C)O` (centres undefined) is “inactive”.

(Values after PubChem BioAssay (NCATS).)
